Reference: the supplement of paper PMC10849652
Targets with a hit are over-represented here; the source holds about 7,900 in all. About 0.6% of all pairs of compound and target were hits.

Compound: NC(=O)Nc1cc(-c2cccc(F)c2)sc1C(=O)N[C@H]1CCCNC1
Assay: log2 fold change, soluble protein after heating vs DMSO (PISA); higher = thermal stabilisation; K562 cells, 10 uM, 30 min; active = over 0.2 and 3.5 SD of the protein, either way, in both replicates (recomputed)
Method in brief: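 Values are thermal stability changes relative to control samples and are taken from duplicates. They are stated as log2 fold changes. Before quantification by TMTpro 16plex LC-MS/MS with equalised channel sums, K562 cells at 2×10^6 cells/mL were treated with 10 μM compound for 30 min, heated in aliquots for 3 min across 48°C-58°C, pooled, extracted in PBS with 0.5% NP-40 at 4°C, and centrifuged at 21,000xg for 90 min to give the soluble supernatant.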

Sequence of UniProt Q6EEV4 (Q6EEV4 whole entry, looked up): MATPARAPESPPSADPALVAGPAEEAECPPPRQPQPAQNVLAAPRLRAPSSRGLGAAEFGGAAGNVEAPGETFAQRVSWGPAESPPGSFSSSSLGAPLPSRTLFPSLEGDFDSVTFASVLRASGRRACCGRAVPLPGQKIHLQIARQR
Sequence of UniProt Q13362 (Q13362 whole entry, looked up): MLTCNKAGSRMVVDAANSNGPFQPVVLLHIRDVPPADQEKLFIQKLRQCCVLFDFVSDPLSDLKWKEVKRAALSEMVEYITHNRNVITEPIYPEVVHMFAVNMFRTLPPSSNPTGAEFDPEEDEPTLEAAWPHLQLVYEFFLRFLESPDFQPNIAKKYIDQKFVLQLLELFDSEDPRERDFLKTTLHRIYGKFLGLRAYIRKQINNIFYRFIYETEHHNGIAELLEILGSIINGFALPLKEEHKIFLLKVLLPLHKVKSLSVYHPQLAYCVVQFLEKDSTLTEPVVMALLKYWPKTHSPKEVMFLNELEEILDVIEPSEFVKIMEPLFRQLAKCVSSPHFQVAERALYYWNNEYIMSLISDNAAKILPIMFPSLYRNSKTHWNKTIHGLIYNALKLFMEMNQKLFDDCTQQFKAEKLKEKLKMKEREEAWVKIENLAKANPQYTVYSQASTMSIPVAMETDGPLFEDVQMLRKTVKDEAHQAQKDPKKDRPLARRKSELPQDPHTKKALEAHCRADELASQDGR
Sequence of UniProt O96011 (O96011 whole entry, looked up, change not shown): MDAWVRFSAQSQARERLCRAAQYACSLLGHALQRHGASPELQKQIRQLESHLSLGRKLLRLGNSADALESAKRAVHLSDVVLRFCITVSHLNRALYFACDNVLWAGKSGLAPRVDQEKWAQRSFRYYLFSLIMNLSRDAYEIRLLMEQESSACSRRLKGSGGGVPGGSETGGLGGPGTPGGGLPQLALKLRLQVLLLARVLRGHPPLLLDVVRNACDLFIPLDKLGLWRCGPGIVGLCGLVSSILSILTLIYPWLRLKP
Sequence of UniProt P41247 (P41247 whole entry, looked up): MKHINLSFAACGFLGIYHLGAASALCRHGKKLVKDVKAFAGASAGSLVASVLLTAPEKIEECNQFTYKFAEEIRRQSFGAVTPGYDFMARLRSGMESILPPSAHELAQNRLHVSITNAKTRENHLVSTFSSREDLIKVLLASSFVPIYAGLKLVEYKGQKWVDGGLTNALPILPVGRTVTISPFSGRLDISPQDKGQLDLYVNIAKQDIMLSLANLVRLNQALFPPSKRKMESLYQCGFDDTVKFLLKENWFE
Sequence of UniProt P51665 (P51665 whole entry, looked up): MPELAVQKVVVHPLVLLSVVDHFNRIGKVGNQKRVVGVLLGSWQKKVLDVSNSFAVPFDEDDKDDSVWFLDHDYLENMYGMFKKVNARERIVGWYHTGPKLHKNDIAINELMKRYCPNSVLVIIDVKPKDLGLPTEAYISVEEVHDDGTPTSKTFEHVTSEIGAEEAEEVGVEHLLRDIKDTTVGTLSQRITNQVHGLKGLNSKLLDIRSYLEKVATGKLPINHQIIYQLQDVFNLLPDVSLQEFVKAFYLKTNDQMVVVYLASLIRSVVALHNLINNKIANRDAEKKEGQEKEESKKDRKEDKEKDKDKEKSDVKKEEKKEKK
Sequence of UniProt Q9Y5K3 (Q9Y5K3 whole entry, looked up): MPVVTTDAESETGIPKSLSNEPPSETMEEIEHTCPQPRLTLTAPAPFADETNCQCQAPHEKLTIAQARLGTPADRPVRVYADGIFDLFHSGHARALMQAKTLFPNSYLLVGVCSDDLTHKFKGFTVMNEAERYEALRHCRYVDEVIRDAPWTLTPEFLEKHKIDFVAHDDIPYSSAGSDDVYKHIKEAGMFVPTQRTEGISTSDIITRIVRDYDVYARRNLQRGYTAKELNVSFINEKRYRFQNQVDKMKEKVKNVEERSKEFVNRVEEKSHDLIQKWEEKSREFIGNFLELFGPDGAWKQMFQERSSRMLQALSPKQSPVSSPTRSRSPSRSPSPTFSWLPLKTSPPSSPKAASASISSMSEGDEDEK
Sequence of UniProt P40425 (P40425 whole entry, looked up): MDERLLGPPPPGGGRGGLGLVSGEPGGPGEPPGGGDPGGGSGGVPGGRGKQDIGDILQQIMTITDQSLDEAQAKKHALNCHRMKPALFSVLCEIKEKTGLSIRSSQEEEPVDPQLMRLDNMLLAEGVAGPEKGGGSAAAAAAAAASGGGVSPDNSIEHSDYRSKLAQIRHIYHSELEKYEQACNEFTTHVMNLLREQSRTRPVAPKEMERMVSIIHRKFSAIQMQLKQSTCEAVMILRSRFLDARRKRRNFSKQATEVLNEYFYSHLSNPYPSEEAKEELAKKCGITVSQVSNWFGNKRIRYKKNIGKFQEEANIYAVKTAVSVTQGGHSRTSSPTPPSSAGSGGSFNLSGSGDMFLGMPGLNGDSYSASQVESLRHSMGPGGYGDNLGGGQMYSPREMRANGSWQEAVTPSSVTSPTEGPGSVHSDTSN
Sequence of UniProt P46019 (P46019 whole entry, looked up): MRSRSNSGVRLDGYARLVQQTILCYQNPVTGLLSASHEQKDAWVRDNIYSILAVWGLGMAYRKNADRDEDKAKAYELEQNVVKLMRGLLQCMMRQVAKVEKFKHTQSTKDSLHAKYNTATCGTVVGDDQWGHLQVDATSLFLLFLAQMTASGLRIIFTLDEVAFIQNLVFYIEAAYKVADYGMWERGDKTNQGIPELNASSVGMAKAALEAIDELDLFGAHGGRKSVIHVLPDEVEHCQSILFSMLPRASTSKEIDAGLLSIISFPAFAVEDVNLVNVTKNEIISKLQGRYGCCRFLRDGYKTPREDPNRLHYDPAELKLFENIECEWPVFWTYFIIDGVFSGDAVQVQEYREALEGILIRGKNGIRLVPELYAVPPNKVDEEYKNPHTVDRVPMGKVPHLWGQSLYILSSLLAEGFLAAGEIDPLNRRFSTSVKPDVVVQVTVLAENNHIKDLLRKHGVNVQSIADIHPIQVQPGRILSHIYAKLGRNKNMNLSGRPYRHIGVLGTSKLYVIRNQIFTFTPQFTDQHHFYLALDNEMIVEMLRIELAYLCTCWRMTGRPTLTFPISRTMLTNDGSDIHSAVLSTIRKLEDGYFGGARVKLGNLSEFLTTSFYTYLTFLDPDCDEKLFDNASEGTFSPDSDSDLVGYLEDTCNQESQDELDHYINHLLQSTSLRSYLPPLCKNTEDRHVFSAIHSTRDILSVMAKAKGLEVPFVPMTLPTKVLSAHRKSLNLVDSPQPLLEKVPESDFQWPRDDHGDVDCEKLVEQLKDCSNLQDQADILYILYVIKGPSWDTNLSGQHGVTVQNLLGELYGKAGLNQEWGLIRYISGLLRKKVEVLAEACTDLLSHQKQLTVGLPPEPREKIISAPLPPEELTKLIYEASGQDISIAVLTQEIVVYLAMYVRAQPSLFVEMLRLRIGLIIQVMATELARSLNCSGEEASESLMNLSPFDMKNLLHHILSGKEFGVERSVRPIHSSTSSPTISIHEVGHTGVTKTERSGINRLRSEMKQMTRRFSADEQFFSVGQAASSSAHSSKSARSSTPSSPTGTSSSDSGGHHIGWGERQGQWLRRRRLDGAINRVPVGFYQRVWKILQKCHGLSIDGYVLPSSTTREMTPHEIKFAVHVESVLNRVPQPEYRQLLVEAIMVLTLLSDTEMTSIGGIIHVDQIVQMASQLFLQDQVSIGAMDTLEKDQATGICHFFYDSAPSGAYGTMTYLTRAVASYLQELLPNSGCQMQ
Sequence of UniProt Q96PU8 (Q96PU8 whole entry, looked up): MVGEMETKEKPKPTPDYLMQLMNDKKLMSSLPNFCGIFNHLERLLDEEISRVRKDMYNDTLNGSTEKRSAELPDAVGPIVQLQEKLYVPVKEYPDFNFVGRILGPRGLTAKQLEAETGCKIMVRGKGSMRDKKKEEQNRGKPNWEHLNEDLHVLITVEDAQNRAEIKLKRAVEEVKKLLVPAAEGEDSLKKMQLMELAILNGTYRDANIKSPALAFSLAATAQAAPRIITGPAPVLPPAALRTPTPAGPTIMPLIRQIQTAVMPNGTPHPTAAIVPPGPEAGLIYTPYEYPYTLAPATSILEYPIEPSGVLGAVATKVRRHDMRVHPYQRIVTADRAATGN
Sequence of UniProt Q8N165 (Q8N165 whole entry, looked up): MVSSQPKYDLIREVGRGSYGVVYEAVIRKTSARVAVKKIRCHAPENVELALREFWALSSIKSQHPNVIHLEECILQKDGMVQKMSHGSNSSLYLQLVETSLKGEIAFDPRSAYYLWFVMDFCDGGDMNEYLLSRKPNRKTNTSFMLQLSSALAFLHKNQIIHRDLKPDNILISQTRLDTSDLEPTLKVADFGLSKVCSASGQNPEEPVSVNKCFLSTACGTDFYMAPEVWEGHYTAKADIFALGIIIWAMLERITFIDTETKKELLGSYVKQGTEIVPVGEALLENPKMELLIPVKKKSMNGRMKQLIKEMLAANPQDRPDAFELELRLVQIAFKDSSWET
Sequence of UniProt P05423 (P05423 whole entry, looked up): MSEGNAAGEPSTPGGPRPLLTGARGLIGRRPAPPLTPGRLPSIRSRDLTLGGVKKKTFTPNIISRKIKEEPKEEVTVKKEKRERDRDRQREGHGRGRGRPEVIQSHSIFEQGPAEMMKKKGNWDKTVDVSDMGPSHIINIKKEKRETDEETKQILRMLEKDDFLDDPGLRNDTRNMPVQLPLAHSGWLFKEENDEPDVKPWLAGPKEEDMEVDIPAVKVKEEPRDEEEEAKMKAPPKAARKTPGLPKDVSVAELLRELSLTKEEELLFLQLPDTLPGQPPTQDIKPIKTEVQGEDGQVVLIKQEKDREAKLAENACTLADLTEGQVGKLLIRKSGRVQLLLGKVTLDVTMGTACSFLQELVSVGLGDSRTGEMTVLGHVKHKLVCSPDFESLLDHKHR
Sequence of UniProt Q8WUK0 (Q8WUK0 whole entry, looked up): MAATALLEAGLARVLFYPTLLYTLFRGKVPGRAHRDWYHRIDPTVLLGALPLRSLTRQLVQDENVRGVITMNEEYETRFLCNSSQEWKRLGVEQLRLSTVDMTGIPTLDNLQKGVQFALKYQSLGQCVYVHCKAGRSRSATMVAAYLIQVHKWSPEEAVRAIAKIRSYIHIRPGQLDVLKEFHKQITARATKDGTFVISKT

Row | Target | log2 fold change
1 | POLR3D (UniProt P05423) | -0.061 (inactive)
2 | PRKCA (UniProt P17252) | -0.085 (inactive)
3 | POLR2C (UniProt P19387) | -0.046 (inactive)
4 | PRKD2 isoform 3 (UniProt Q9BZL6) | -0.515 (active)
5 | PHKA2 (UniProt P46019) | 0.013 (inactive)
6 | POLR2M (UniProt Q6EEV4) | 0.027 (inactive)
7 | PGGHG (UniProt Q32M88) | -0.036 (inactive)
8 | PTPMT1 (UniProt Q8WUK0) | -0.087 (inactive)
9 | PEX11B (UniProt O96011) | 0.095 (inactive)
10 | PDIK1L (UniProt Q8N165) | 0.566 (active)
11 | PCYT1B (UniProt Q9Y5K3) | -0.019 (inactive)
12 | PTP4A2 (UniProt Q12974) | -0.161 (inactive)
13 | PEF1 (UniProt Q9UBV8) | -0.029 (inactive)
14 | PHKA1 (UniProt P46020) | 0.03 (inactive)
15 | PISD (UniProt Q9UG56) | 0.023 (inactive)
16 | PDE6D (UniProt O43924) | 0.001 (inactive)
17 | PNPLA4 (UniProt P41247) | 0 (inactive)
18 | PSMD7 (UniProt P51665) | -0.04 (inactive)
19 | PNN (UniProt Q9H307) | -0.018 (inactive)
20 | PBX2 (UniProt P40425) | 0.089 (inactive)
21 | PPP2R5C isoform 4 (UniProt Q13362) | -0.035 (inactive)
22 | PIP4P1 isoform 2 (UniProt Q86T03) | 0.012 (inactive)
23 | QKI (UniProt Q96PU8) | -0.057 (inactive)
